Molecules are shown by their SMILES. Hit rate of the full screen: of about 21,000 compounds, fewer than 10 were called active. These entries were drawn from the full list. Values without a mark were called inactive.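 How the source made its calls: active means inhibition above 50% at the 20 µM single-dose screen; inactive means the rest.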

Alkaline phosphatase, tissue-nonspecific isozyme (Homo sapiens), sequence (P05186 whole entry, looked up): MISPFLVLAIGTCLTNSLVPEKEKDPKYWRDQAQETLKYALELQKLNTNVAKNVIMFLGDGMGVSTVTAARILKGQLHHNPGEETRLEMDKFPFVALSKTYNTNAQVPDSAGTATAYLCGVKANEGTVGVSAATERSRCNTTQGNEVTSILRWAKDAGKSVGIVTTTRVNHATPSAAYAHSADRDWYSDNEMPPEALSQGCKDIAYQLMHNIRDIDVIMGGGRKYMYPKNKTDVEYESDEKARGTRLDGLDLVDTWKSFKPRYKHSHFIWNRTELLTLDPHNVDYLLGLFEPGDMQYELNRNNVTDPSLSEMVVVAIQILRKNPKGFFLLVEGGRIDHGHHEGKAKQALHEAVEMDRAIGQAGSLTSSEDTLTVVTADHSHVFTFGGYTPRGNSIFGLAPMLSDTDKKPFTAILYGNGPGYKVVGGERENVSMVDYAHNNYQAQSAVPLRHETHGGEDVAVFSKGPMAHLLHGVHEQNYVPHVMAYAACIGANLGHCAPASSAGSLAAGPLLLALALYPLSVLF

This experiment has as its target Alkaline phosphatase, tissue-nonspecific isozyme (Homo sapiens) (UniProt P05186). Description: blockers of alkaline phosphatase TNAP catalysis – biochemical, colorimetric, p-nitrophenol readout, primary screen (AID 615).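 Further: 0% = DMSO only wells and 100% = 1 mM levamisole wells.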 The note with it: purified TNAP, pNPP hydrolysis, absorbance 405 nm; at 20 µM; active compounds read high.
Regarding `Cc1nnc(N(Cc2ccco2)C(=O)c2ccno2)s1`, the inhibition is 1.8%.

Consider `O=C(Nc1ccc2c(c1)OCCO2)c1ccncc1`, for which the inhibition is 3.7%.

Regarding `CCOC(=O)c1sc(/N=C/Nc2nc(C)c(C(=O)OCC)s2)nc1C`, the inhibition was 0%.

For `COc1ccc(N(Cc2cc3cc(OC)ccc3[nH]c2=O)S(C)(=O)=O)cc1`, the inhibition was 2.6%.

`O=C(CSc1ncccn1)NCCc1ccccc1`: the inhibition is 1.9%.

As to `CC12CCC(C(=O)N(CCC#N)CCC#N)(CC1=O)C2(C)C` (centres undefined), the inhibition was 5.5%.

Take `CNC(=O)CSc1nnc(CCc2ccccc2)n1-c1ccccc1`: the inhibition is -9%.

As to `O=C(CCCOc1ccccc1)Nc1cccc(C(=O)O)c1`, the inhibition was 7.6%.

Regarding `CC(C)C[C@H](NC(=O)NCCc1ccc(Cl)cc1)C(=O)O`, the inhibition was 2.2%.

For `Cc1cc(C)c2nc(SCCC#N)nc(C)c2c1`, the inhibition was -0.5%.

For the molecule `CCCCn1nnnc1NCc1cc(OC)c(OC)c(OC)c1`, the inhibition was -0.6%.

Turning to `C=CCn1c(COc2ccccc2)nnc1SCC(=O)NCC(=O)OCC`, the inhibition was -6.9%.

Consider `CC(=O)Cc1nsc(NC(=O)c2ccc(COc3ccc(C)cc3)o2)n1`, for which the inhibition was 1.5%.

Take `Cc1cc(NC(=O)c2cnn3cccnc23)n(-c2ccccc2)n1`: the inhibition was 3.9%.

Regarding `Cc1ccc(S(=O)(=O)N2CCC(C(=O)N[C@@H](C)C(=O)NCCc3ccccc3)CC2)cc1`, the inhibition is -7.1%.

For the molecule `CCC(CC)C(=O)Nc1cc(C(=O)OC)cc(C(=O)OC)c1`, the inhibition is 4.4%.

On to `CC(=O)N1CCN(CCN=CC2=C(O)CC(C)(C)CC2=O)CC1`, for which the inhibition was 5.5%.

On to `Cc1ccc2c(C(=O)CN3CCCC3)c(C)[nH]c2c1`, for which the inhibition is -14.5%.

As for `O=C(O)CN(Cc1ccco1)S(=O)(=O)c1ccc(F)cc1`, the inhibition was 0.4%.

Turning to `COc1ccc(NC2CC(=O)N(C)C2=O)cc1` (centres undefined), the inhibition is 3.1%.

Regarding `Cc1occc1C(=O)Nc1cccc(Cn2cccn2)c1`, the inhibition was -2.4%.

In the case of `CC(=O)OCc1cc(=O)n(C)c(=O)n1C`, the inhibition is 1.6%.

In the case of `Nc1nnnn1/N=C/c1cccs1`, the inhibition was 0%.

As to `CC(C)c1nc(-c2ccccn2)no1`, the inhibition is 2.2%.

In the case of `CSCCC(NC(=O)c1ccc(=O)n(C)n1)c1nc2ccccc2[nH]1` (centres undefined), the inhibition is -0.4%.

In the case of `CCc1ccccc1N(CC(=O)N1CCN(c2ccccc2F)CC1)S(C)(=O)=O`, the inhibition was 3.4%.

With `Cc1cccc(N(CC(O)CN(C)C)S(=O)(=O)c2ccccc2)c1` (centres undefined), the inhibition is 6%.

On to `CC(=O)Nc1nc(C)c(Cc2ccccc2)c(=O)[nH]1`, for which the inhibition was 0%.

Consider `CC(C)C(c1nnnn1C1CCCC1)N1CCN(c2ccccc2F)CC1` (centres undefined), for which the inhibition is 4.1%.

Regarding `O=C(NC(c1ccccc1)c1ccccc1)N1CCN(CCO)CC1`, the inhibition is 5.5%.

As for `c1ccc(-n2ncc(-c3nn[nH]n3)n2)cc1`, the inhibition was 1.2%.

In the case of `COc1ccc(C2/C(=C(/O)c3ccc(OC(C)C)cc3)C(=O)C(=O)N2CCCN2CCOCC2)cc1` (centres undefined), the inhibition is 2.6%.

As for `CCCOc1ccc(CN(CCO)CCO)cc1C(=O)OC`, the inhibition is 8.5%.

In the case of `CCC(=O)Nc1cccc(NC(=O)CSc2nnnn2C2CCCC2)c1`, the inhibition was 4.5%.

With `CCOC(=O)N1CCN(Cc2oc(CO)cc(=O)c2O)CC1`, the inhibition was 4.3%.

As to `Cc1ccc(-n2c(Cc3cccs3)nnc2SCC(=O)OC(C)C)cc1`, the inhibition is -1%.

Turning to `CCc1nnc(NC(=O)CSc2nnc(-c3ccncc3)n2Cc2ccccc2)s1`, the inhibition was 5.3%.

With `Cn1c(=O)c2c(nc(Br)n2CCSc2nc3ccccc3o2)n(C)c1=O`, the inhibition was 0%.

For `COc1ccc(CCNS(=O)(=O)c2ccc(F)cc2)cc1OC`, the inhibition is 3.6%.

On to `Nc1nonc1-c1nc2ccccc2n1Cc1ccc(F)cc1`, for which the inhibition was -0.2%.

`COCCCn1c2nc3ccccc3nc2c2c(=O)n(Cc3ccc(Cl)cc3)c(C)nc21`: the inhibition was 7.2%.

As to `CN1CCN(C(=O)C2C3C=CC(C3)C2C(=O)O)CC1` (centres undefined), the inhibition is 3.6%.

With `CCCCC(=O)N1CC2(C)CN(C(=O)CCCC)CC(C)(C1)C2=O`, the inhibition was -3.1%.

Take `O=C(CSc1nnc(-c2cccs2)n1Cc1ccco1)c1ccc2c(c1)OCO2`: the inhibition is 1.9%.

As to `COc1ccc(/C(O)=C2/C(=O)C(=O)N(CCCN(C)C)C2c2ccccc2)cc1OC` (centres undefined), the inhibition was 2.9%.

As to `CCCCC(=O)Nc1ccc2c(c1)OCCO2`, the inhibition is -5.8%.

Take `CC(=O)C1=C(O)C(=O)N(c2ccc(S(N)(=O)=O)cc2)C1c1ccccc1F` (centres undefined): the inhibition was 0.8%.

On to `CCOC(=O)c1c(-n2cnnn2)sc(C)c1C`, for which the inhibition was 3.1%.

Regarding `Cn1c2c(c(=O)n(C)c1=O)CN(Cc1ccco1)CN2`, the inhibition is -1.5%.

In the case of `Cc1ccc(NC(=O)N2CCC(C(=O)NCc3ccc(F)cc3)CC2)cc1`, the inhibition was 6.4%.

As to `Cc1ccccc1C(=O)Nc1cccc(-c2nnc(SCC(=O)O)n2C)c1`, the inhibition is 1.1%.

Take `Cc1ccc2[nH]c3c(c2c1)CN(C(=O)CN1CCN(c2ccccc2)CC1)CC3`: the inhibition was 2.7%.

Turning to `CC(=O)N(CN1C(=O)C2CC=CCC2C1=O)c1cccc(Cl)c1` (centres undefined), the inhibition is 7.2%.

Regarding `COc1ccc(C2/C(=C(/O)c3ccccc3)C(=O)C(=O)N2c2ncccn2)cc1OC` (centres undefined), the inhibition was -1.7%.

`COc1ccc(C(CNC(=O)c2cccnc2SC)N2CCOCC2)cc1` (centres undefined): the inhibition is -2%.

For the molecule `CCCCNc1nc2c(c(=O)[nH]c(=O)n2C)n1CCOc1ccccc1`, the inhibition is 4.2%.

As for `CC(=O)c1cc(-c2ccccc2)[nH]c1N1CCCC1`, the inhibition is 0.8%.

For the molecule `O=C(C1CCCO1)N1CCC(c2nc3ccccc3[nH]2)CC1` (centres undefined), the inhibition is 5.7%.

Take `O=C1Nc2ccccc2C12Nc1ccccc1S2` (centres undefined): the inhibition is 2%.

As for `Cc1ccc(-c2c3c(=O)n(C)c(=O)n(C)c3cn2-c2ccccc2O)cc1`, the inhibition is 1.8%.

Regarding `Cc1ccccc1-n1c(SCC(=O)NCc2cccs2)nnc1-c1ccncc1`, the inhibition was -7.5%.

For the molecule `CCc1nnc(NC(=O)c2c(O)c3c([nH]c2=O)CCCC3)s1`, the inhibition was 6.2%.

On to `COc1ccccc1CNC(=O)C1CCN(S(C)(=O)=O)CC1`, for which the inhibition was 7.2%.

Regarding `COc1ccc(NC(=O)c2c(C)oc3c2CCCC3)cc1`, the inhibition is 5.5%.

On to `Cc1nc2nc(CSc3nc4ccccc4s3)cc(=O)n2[nH]1`, for which the inhibition was 1.3%.

With `CCOC(=O)C1CCCCN1Cc1ccc(OC)c(OC)c1OC` (centres undefined), the inhibition is 6.8%.

As to `CS(=O)(=O)N(CC(=O)N1CCN(Cc2ccc3c(c2)OCO3)CC1)c1ccc2c(c1)OCO2`, the inhibition is -15%.

For `Cc1cc(C(=O)COC(=O)c2cccs2)c(C)n1-c1c(C)n(C)n(-c2ccccc2)c1=O`, the inhibition is 4.7%.

Turning to `CCCOP(=O)(c1ccc(N(C)C)cc1)C(O)c1cc(OC)c(OC)c(OC)c1` (centres undefined), the inhibition was 12.9%.

As for `COc1ccc(CCNC(=O)CSc2nnc(-c3cccc(F)c3)o2)cc1OC`, the inhibition is -1.5%.

As for `COc1ccc(CCN(C)CCN2C(=O)c3ccccc3C2=O)cc1OC`, the inhibition was -0.3%.

On to `Cc1ccc(C(=O)NC2CCN(C(=O)N3CCOCC3)CC2)cc1`, for which the inhibition was 7%.

Consider `COc1ccc(N2CCN(C(c3cc4ccc(C)cc4[nH]c3=O)c3nnnn3C3CCCC3)CC2)cc1` (centres undefined), for which the inhibition is 14.6%.

As to `CCOC(=O)c1c(NC(=O)c2ccc(Br)o2)sc2c1CCCC2`, the inhibition is 1%.

In the case of `Cc1cc(=O)[nH]c(SCC(N)=O)c1C#N`, the inhibition is -1.7%.

As for `O=C(c1ccc2c(c1)C(=O)N(c1ccc(Cl)cc1)C2=O)N1CCN(c2ccccn2)CC1`, the inhibition is 5.1%.

Take `CCOc1ccc2nc(NC(=O)CSc3nc4c(c(=O)n(C)c(=O)n4C)n3CC)sc2c1`: the inhibition is 4.9%.

Take `CN(C)CCNC(=O)C(C(=O)c1ccccc1)n1ccccc1=O` (centres undefined): the inhibition is 1.2%.

Take `CCc1c(C)sc(NC(=O)OC)c1C(=O)N1CCOCC1`: the inhibition is 4.1%.

Consider `O=C(O)CN1C(=O)CC(Cc2ccccc2)C1=O` (centres undefined), for which the inhibition was 4.8%.

`CCNC(=O)N1CCNC(=O)C1CC(=O)Nc1ccc(C(=O)OCC)cc1` (centres undefined): the inhibition was 4.4%.

In the case of `CCOC(=O)c1[nH]c2ccccc2c1N=C(C)N(CC)CC`, the inhibition was -0.8%.

Turning to `Cc1nn(Cc2ccccc2)c(Cl)c1C(=O)OC1CCOC1=O` (centres undefined), the inhibition was 3.6%.

Regarding `CCC1C(C#N)=C(SC)NC2=C1C(=O)CC(C)(C)C2` (centres undefined), the inhibition was -2.9%.

Take `COc1ccc(CC(=O)n2nc(-c3cccnc3)nc2N)cc1`: the inhibition was 6.9%.

As for `Cc1cccc(OCc2nnc(SCC(=O)N3CCN(C(=O)c4ccco4)CC3)n2C)c1C`, the inhibition was 0.2%.

On to `c1csc(CN2CCN(Cc3cccs3)C2c2cccs2)c1`, for which the inhibition is 5.5%.

Consider `CCN1C(=O)/C(=C\N2CCN(c3cccc(Cl)c3)CC2)SC1=S`, for which the inhibition was 6.1%.

`COC(=O)[C@H](CCSC)NC(=O)Nc1ccc(OC)cc1`: the inhibition is 4.9%.

Consider `C#CCN1CC(C)/C(=N/O)CC1C` (centres undefined), for which the inhibition is 2.4%.

Take `CC(C)OC(=O)C(C#N)c1nc2ccccc2nc1N1CCN(Cc2ccc3c(c2)OCO3)CC1` (centres undefined): the inhibition was 0%.

Take `O=C(Nc1ncccn1)c1cccs1`: the inhibition was 3.3%.

As for `CCCCCN(C(=O)NC(=O)Nc1ccccc1C)S(C)(=O)=O`, the inhibition is 0.7%.

For the molecule `Cc1ccc(C(=O)Nc2nnc(-c3ccncc3)s2)o1`, the inhibition is -1.1%.

`O=C(c1cccs1)N1CCCC(c2nc(-c3ccc(F)cc3)no2)C1` (centres undefined): the inhibition is 2.9%.

Consider `CCCc1cc(=O)oc2c(C)c(O)c(CN3CCCCC3)cc12`, for which the inhibition is 0.2%.

Take `COc1ccc2c3c(c(=O)oc2c1OCC(=O)C(C)(C)C)CCCC3`: the inhibition was 3.6%.

As for `CCOC(=O)CSc1nnc(CNc2nc(-c3ccccc3)cs2)n1C`, the inhibition is 5.4%.

For the molecule `CCc1cc2c(=O)c(-c3ccon3)c(N)oc2cc1OC`, the inhibition is 5.4%.

Regarding `Cc1ccnc(SCCn2c(Br)nc3c2c(=O)[nH]c(=O)n3C)n1`, the inhibition is 3%.

For the molecule `O=C(Nc1cnn(Cc2ccc(Cl)cc2)c1)C1CCCC1`, the inhibition is 9.7%.

On to `COc1cc(OC)cc(C(=O)NCCSCc2ccco2)c1`, for which the inhibition is 5.2%.

As to `CC1(N2CCOCC2)CC2(O)C(=[N+]1[O-])CCc1nonc12` (centres undefined), the inhibition was 9.3%.

As to `CC1CN(C2CCN(C(=O)COc3ccccc3)CC2)CC(C)O1` (centres undefined), the inhibition was -2.1%.

Turning to `CC(C)c1nnc(NC(=O)C2CCCN2S(=O)(=O)c2ccc(Cl)cc2)s1` (centres undefined), the inhibition was 3.8%.

Consider `O=C(CSc1nnc(Cc2ccccc2)n1-c1ccccc1)N1CCOCC1`, for which the inhibition was 0.4%.

Consider `Cc1cccc(NC(=O)CSc2nnc(CCCCCNC(=O)OC(C)(C)C)o2)c1C`, for which the inhibition was -8.7%.

`COC(=O)c1ccc(NC(=O)CSc2nnc(-c3ccncc3)n2C)cc1`: the inhibition is 1.1%.

As for `O=C(O)C1CCCN1S(=O)(=O)c1ccc2c(c1)CCC2` (centres undefined), the inhibition is 0.7%.

Broadly, the inhibition is the drop in the measured response relative to a control, in per cent.

Values taken from PubChem BioAssay AID615 (Sanford-Burnham Center for Chemical Genomics, 2007).
